# PubChem BioAssay AID431 (Sanford-Burnham Center for Chemical Genomics, 2006)
# Out of some 63,000 compounds screened, about 1,100 (1.7%) were called active.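 Rule for the calls: active = compounds whose percent cytotoxicity in the single-dose primary screen, scaled between solvent and toxic-drug controls, exceeds 50; inactive = the rest.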 Many of the other results were omitted from the sample, so actives are more common in it than they were. Results with a measured potency or affinity are listed apart.
# Assay: viability loss of HPDE-C7K cells – cell-based, fluorescence, HTS, primary screen (AID 431);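 note: 0% = DMSO solvent wells and 100% = doxorubicin-treated wells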
# Settings: HPDE-C7K KRASV12 cells, Alamar Blue viability, 48 h; at 10 µM; hits give high values
row,SMILES,cytotoxicity
1,CC(C)CCn1c(NCCc2ccccc2)nc2c1c(=O)n(C)c(=O)n2C,0.9% (inactive)
2,CN(Cc1ccco1)C(=O)Cn1c(=O)oc2cc(S(=O)(=O)NCc3ccccc3)ccc21,13.3% (inactive)
3,Cc1ccc(NC(=O)CSCc2c(C)noc2C)cc1C,-2.9% (inactive)
4,COc1cccc(CN(C)CC(=O)NC(=O)NCc2ccco2)c1,-9.5% (inactive)
5,COc1ccc(OC)c(C2CC(=O)c3c([nH]c(C(=O)OC(C)C)c3C)C2)c1 (stereo not given),51.6% (active)
6,CC(C)(C)C1CCC2(CC1)C(C#N)=C(SCC(=O)NC1CCCCC1)NC(=O)C2C#N (stereo not given),54.5% (active)
7,O=C(O)COc1ccc(C(=O)Cc2ccc3c(c2)OCCCO3)c(O)c1,-4.8% (inactive)
8,c1ccc(-n2ncc3c(NCc4ccco4)ncnc32)cc1,7.1% (inactive)
9,Cc1ccc2c(c1)c1c3n2CCN(C(=O)C2CC2)C3CCC1 (stereo not given),-2.9% (inactive)
10,O=C(NCCCN1CCN(CCCNC(=O)c2ccc3c(c2)OCO3)CC1)c1ccc2c(c1)OCO2,-34.5% (inactive)
11,Nc1ccc(-c2nc3ccc(-c4nc5ccccc5o4)cc3[nH]2)cc1,66.5% (active)
12,O=C(c1ccc(Cn2cc(Cl)cn2)cc1)N1CCN(c2ccccc2)CC1,4.2% (inactive)
13,CSc1nnc(Cn2c(=O)sc3ccccc32)n1-c1ccccc1,13% (inactive)
14,c1ccc2c3c([nH]c2c1)-c1[nH]ncc1CC3,50.2% (active)
15,O=C(NC1CC2CCCC(C1)N2C1CC1)NC12CC3CC(CC(C3)C1)C2 (stereo not given),5.1% (inactive)
16,CCOC(=O)Oc1ccc2oc(=O)cc(C)c2c1,10.2% (inactive)
17,C=CCn1c(SCC(=O)Nc2c(C)cccc2C)nnc1-c1cnccn1,-10% (inactive)
18,CCOC(=O)CS(=O)(=O)c1nc(-c2ccccc2)cc(C(F)(F)F)n1,34.5% (inactive)
19,COc1ccccc1NC(=O)N(Cc1ccco1)Cc1cc2c(C)ccc(C)c2[nH]c1=O,33.2% (inactive)
20,O=C(c1ccc(F)cc1)C1CCN(CCn2c(=O)[nH]c3ccccc3c2=O)CC1,5.6% (inactive)

row,SMILES,cytotoxicity
1,O=C(C(NS(=O)(=O)c1cccs1)c1ccccc1)N1CCN(c2ccccc2)CC1 (stereo not given),-9.8% (inactive)
2,COc1ccc(CCNC(=O)C2CCN(C(=O)N(C)C)CC2)cc1OC,-12.4% (inactive)
3,COc1ccc(C(O)C(CN2CCOCC2)c2ccccc2)cc1F (stereo not given),-8.6% (inactive)
4,COc1ccc(OC)c(C2C(C(C)=O)=C(O)C(=O)N2CCN2CCOCC2)c1 (stereo not given),3.1% (inactive)
5,CCOC(=O)Cn1c(-c2nonc2NC(=O)c2ccccc2F)nc2ccccc21,41% (inactive)
6,CCOC(=O)C1=C(C)OC(N)=C(C#N)C1c1ccsc1 (stereo not given),9.1% (inactive)
7,O=c1c(-c2ccccc2)coc2c(CN3CCCC3)c(O)ccc12,-6.5% (inactive)
8,Cc1cc2c(N=O)c(NO)ccc2[nH]1,79.2% (active)
9,CCOC(=O)N1CCN(S(=O)(=O)c2cc(Cl)ccc2Cl)CC1,-7.3% (inactive)
10,Cc1ccc(-n2nnc3c(SCC(=O)NCc4ccco4)ncnc32)cc1,8.5% (inactive)
11,CCN(CC)CCN1C(=O)C(O)=C(C(=O)c2sc(C)nc2C)C1c1cccnc1 (stereo not given),-8.8% (inactive)
12,Cn1c(NCc2ccccc2)nc2c1c(=O)n(Cc1ccc(Br)cc1)c(=O)n2C,21.3% (inactive)
13,C=CCn1c(COc2ccccc2)nnc1SCC(=O)C(C)(C)C,8.4% (inactive)
14,COc1ccccc1-c1nnc2n1N=C(c1ccc(O)c(O)c1)CS2,54.8% (active)
15,CCOc1ccc(OCc2ccc(C(=O)O)o2)cc1,-2.9% (inactive)
16,Cc1ccccc1NC(=O)N1CCCC(c2nc(-c3ccc(C(C)C)cc3)no2)C1 (stereo not given),28.5% (inactive)
17,Cc1oc(-c2cccc(Cl)c2)nc1CN1CCC(C(=O)N2CCN(c3ccccn3)CC2)CC1,6.5% (inactive)
18,O=C(O)CCN(CCC(=O)O)S(=O)(=O)c1ccccc1,-5.5% (inactive)
19,O=S(=O)(Cc1ccccc1)N1CCn2c(nc3ccccc32)C1,9.3% (inactive)
20,Cc1ccc2c(c1)cc(CN(CCc1ccccc1)C(=O)N1CCOCC1)c1nnnn12,-24.7% (inactive)

row,SMILES,cytotoxicity
1,O=C(CN1CCCC(O)C1)N1c2ccccc2Sc2ccc(C(F)(F)F)cc21 (stereo not given),-4% (inactive)
2,Cc1csc(NC(=O)c2nc(-c3ccccc3)n(-c3ccccc3)n2)n1,-19.1% (inactive)
3,CC(=O)c1cccc(NC(=O)CN(Cc2ccccc2)S(C)(=O)=O)c1,-3.4% (inactive)
4,Fc1cccc2sc(Nc3nnc(-c4ccco4)o3)nc12,29.2% (inactive)
5,O=C1c2ccccc2C(=O)N1CCCc1nc2ccccc2c(=O)n1CCCn1ccnc1,-31.5% (inactive)
6,CCOc1ccccc1NC(=O)Cn1nnc(C(=O)Nc2ccc(C)cc2)c1N,5.2% (inactive)
7,CCSc1nnc(NC(=O)c2cccs2)s1,22.4% (inactive)
8,O=C(Cn1c(CO)nc2ccccc21)Nc1cc(C(F)(F)F)ccc1N1CCOCC1,-13.4% (inactive)
9,COc1cc2c(cc1OC)C(C)N(C(=O)Cn1ncc3c1-c1ccccc1OC3)CC2 (stereo not given),-1.4% (inactive)
10,CCOc1ccc(-n2c(Cc3cc(=O)[nH]c(=O)[nH]3)nnc2SC(C)C)cc1,-20.5% (inactive)
11,Cc1cccc(N2CCN(C(=O)Cc3c(C(=O)O)[nH]c4ccc(Cl)cc34)CC2)c1C,57.9% (active)
12,CC(=O)O[C@]1(C(C)=O)CC[C@H]2[C@@H]3C=C(C)C4=CC(=O)CC[C@]4(C)[C@H]3CC[C@@]21C,-15.6% (inactive)
13,CC1=Nn2c(nnc2C2CCCCC2)SC1,-19% (inactive)
14,Cc1ccc(C2C3=C(CC(C)(C)CC3=O)NC3=C2C(=O)CC(C)(C)C3)o1,-0.9% (inactive)
15,CCCCCN=Cc1c(C)[nH]n(-c2nc3ccccc3s2)c1=O,13.1% (inactive)
16,CCOC(=O)c1[nH]c2ccc(F)cc2c1NC(=O)CN1CCN(C/C=C/c2ccccc2)CC1,65% (active)
17,O=C(CN1C(=O)COc2ccccc21)c1ccc(Cl)cc1,-0.2% (inactive)
18,COc1ccc(-c2cc(-c3ccccc3O)[nH]n2)cc1OC,61.1% (active)
19,CCn1c(-c2ccco2)nc2ccccc21,5.1% (inactive)
20,COc1cccc(-c2nc(NCC3CCCO3)c3ccccc3n2)c1O (stereo not given),55.1% (active)
